From PubChem BioAssay (Tox21) come the findings set out here.

Inconclusive results are not listed. Entries that show only a call come without a potency. Active and inactive are the calls of the source. Calls come from the whole dose curve; as a rule, active = well fitted inhibition curve with a large enough effect in the repeat runs; inconclusive = weak or mixed curves, or effect the other way; inactive = no such curve, though single readings can be large or run the other way.
Potency is the fitted concentration of half-maximal effect.

The target of this test is Nuclear receptor ROR-gamma (Homo sapiens) (UniProt P51449). Nature of the test: qHTS assay to identify small molecule antagonists of the retinoid-related orphan receptor gamma (ROR-gamma) signaling pathway (AID 1159521; note: nearly all actives have a fitted effect of over 50% in size). As to conditions: Tet-on RORgamma CHO cells, RORE-luciferase, 16 h; series mostly up to 92.4 µM. The text has this:
U.S. Tox21 Program National Center for Advancing Translational Sciences [NCATS] NIH Chemical Genomics Center [NCGC] U.S. Environmental Protection Agency [EPA] National Institutes of Environmental Health Sciences [NIEHS] National Toxicology Program [NTP] U.S. Food and Drug Administration [FDA] Tox21 Assay Overview: Nuclear steroid hormone receptors are involved in many biological processes including inflammatory responses, cell proliferation, and apoptosis. Environmental factors or compounds disrupting these nuclear receptor pathways and gene expression may promote susceptibility to immunotoxicants and autoimmune diseases. One important group of these expression factors are the retinoid-related orphan receptors. To assess compounds that may interfere with the retinoid-related orphan receptor gamma (ROR-gamma) transcription factor, a cell-based luciferase assay was used. The CHO cell-based assay utilizes a TET-inducible ROR expression factor and ROR response element-LUC reporter gene. Reporter gene activity was induced using Doxycycline Hyclate and measured after 16 hr incubation. Tet-on ROR gamma CHO cells were used to screen against the Tox21 10K compound library for ROR gamma antagonists by quantification of decreased reporter gene activity in terms of decreased luminescence.
Tox21 Assay Protocol Summary: Tet-on ROR gamma CHO cells were dispensed at 1,000 cells in 4 uL of culture medium per well into white wall/solid bottom 1536-well plates using a Multidrop Combi (Thermo Scientific, Waltham, MA) dispenser. Following incubation at 37 C and 5% CO2 for 4 hr, 23 nL of compounds dissolved in DMSO, positive controls or DMSO only were transferred by a Pintool station (Kalypsys, San Diego, CA) and after 2 hr incubation at 37 C, one ul of 1 uM (final concentration) of Doxycycline Hyclate was added to all the wells by using a Flying Reagent Dispenser (FRD) (Aurora Discovery, San Diego, CA). After 16 hr incubation at 37 C and 5% CO2, 5 uL of ONE-Glo reagent (Promega Corporation, Madison, WI) was added to each assay plate using FRD. After 30 min incubation at room temperature, luminescence was quantified on a ViewLux plate reader (Perkin Elmer, Waltham, MA).
(In general: Quantitative high-throughput screening tests each substance at several concentrations.)
Take `CC(C)COC(=O)c1ccccc1O`: the Potency entry is “inactive”.

Turning to `COc1ccc(NC(C)=O)cc1`, the Potency result was “inactive”.

As for `C=CCSCC1Nc2cc(Cl)c(S(N)(=O)=O)cc2S(=O)(=O)N1` (stereo not given), the Potency result was “inactive”.

With `CC(C)CCCCCCN`, the Potency entry was “inactive”.

With `CC12CCC(CC1=O)C2(C)C` (stereo not given), the Potency entry was “inactive”.

`C/C=C1\C(=O)C[C@H]2[C@@H]3CCC4=CC(=O)CC[C@]4(C)[C@H]3CC[C@]12C`: the Potency entry is “inactive”.

Regarding `CCOC(=O)Cn1c(=O)sc2cccc(Cl)c21`, the Potency entry is “inactive”.

For the compound `NCCNC(=O)c1ccc(Cl)cn1`, the Potency result was “inactive”.

Regarding `c1ccc(CCCc2ccccn2)cc1`, the Potency entry was “inactive”.

Regarding `CCCCCCC(=O)OCC`, the Potency entry was “inactive”.

Regarding `COc1cccc(OC)c1`, the Potency result is “inactive”.

With `COc1ccc(COC=O)cc1`, the Potency result was “inactive”.

Regarding `CCCc1ccc(N)cc1`, the Potency entry is “inactive”.

`O=C(O)Cc1cc(I)c(Oc2cc(I)c(O)c(I)c2)c(I)c1`: the Potency entry is “inactive”.

For the compound `CCCOc1ccccc1-c1nc2n[nH]nc2c(=O)[nH]1`, the Potency result is “inactive”.

For `CC(=O)O[C@H](CC(=O)[O-])C[N+](C)(C)C`, the Potency result was “inactive”.

Consider `OCC(CO)(CO)COCC(CO)(CO)CO`, for which the Potency result is “inactive”.

Take `CCC(C(=O)NC(N)=O)c1ccccc1` (stereo not given): the Potency result is “inactive”.

`CC(C)[C@H](N)C(=O)OCCOCn1cnc2c(=O)[nH]c(N)nc21`: the Potency result was “inactive”.

`c1cc(CN2CCCCC2)cc(OCCCNc2nc3ccccc3s2)c1`: the Potency is 26.6 µM (active).

As to `NC(=O)c1ncn([C@@H]2O[C@H](CO)[C@@H](O)[C@H]2O)c1N`, the Potency entry is “inactive”.

With `CCCCCOC(=O)Nc1nc(=O)n([C@@H]2O[C@H](C)[C@@H](O)[C@H]2O)cc1F`, the Potency was 11.9 µM (active).

With `CCCCCCCCCCCCCCCCCC(=O)OCCCCCCCCCCCCCC(C)C`, the Potency result is “inactive”.

On to `COC(=O)CCCCCCCCC(=O)OC`, for which the Potency result is “inactive”.

In the case of `COc1ccc(N=[N+]([O-])c2ccc(OC)cc2)cc1`, the Potency result was “inactive”.

With `CCC(=O)Nc1cccc(N)c1`, the Potency result is “inactive”.

Consider `CCN1CCN(c2cc3c(cc2F)c(=O)c(C(=O)O)cn3C2CC2)CC1`, for which the Potency result is “inactive”.

Take `Nc1nc2c(ncn2CCC(CO)CO)c(=O)[nH]1`: the Potency result was “inactive”.

Regarding `N#CC1(O)CCCCC1`, the Potency entry is “inactive”.

In the case of `CC(C)CCCC(C)NCCC(C)C` (stereo not given), the Potency result is “inactive”.

On to `CCN1CCCC(OC(=O)C(c2ccccc2)c2ccccc2)C1` (stereo not given), for which the Potency entry was “inactive”.

As for `C#CC(C)(O)CC(C)C` (stereo not given), the Potency entry was “inactive”.

Turning to `CC(C)CCOC(=O)CC(C)C`, the Potency entry was “inactive”.

On to `COc1cccc(Br)c1`, for which the Potency entry was “inactive”.

As to `C#CC(O)C(CC)CCCC` (stereo not given), the Potency entry was “inactive”.

On to `CCCCCCCCC=O`, for which the Potency entry is “inactive”.

As to `CC(=O)NC(Cc1ccccc1)C(=O)O` (stereo not given), the Potency result was “inactive”.

Turning to `CCCCCCCCCCCCCCC`, the Potency result is “inactive”.

With `Nc1cc(C(Cl)=C(Cl)Cl)c(S(N)(=O)=O)cc1S(N)(=O)=O`, the Potency entry is “inactive”.

Regarding `CC(C)(C)OC(=O)N1C[C@@H](F)C[C@H]1C(=O)O`, the Potency result was “inactive”.
